Screening data: PubChem BioAssay, The Scripps Research Institute Molecular Screening Center
proKLK7 act: activators of human kallikrein-7 zymogen | activation, % at 7 µM | 370,000 compounds, 0.9% hits | P49862 | purified proKLK7, EDANS-DABCYL substrate fluorescence; 100% is mature enzyme control, 0% vehicle | AID 652039;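 active means activation above the mean of all tested compounds plus 3 SD, computed per campaign excluding outliers beyond control limits, cut at about 13% in these data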
ADAM17 inh: inhibitors of human ADAM17 | P78536 | recombinant ADAM17, EDANS/DABCYL FRET peptide cleavage | inhibition, % at 6.95 µM | 370,000 compounds, 0.83% hits;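 active means inhibition above the mean of compounds lying between control limits plus 3 SD, set per campaign, cut at about 8.5% in these data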;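 further: 0% = DMSO-only wells as the low control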
Target sequence (P78536 215-824 limits assumed): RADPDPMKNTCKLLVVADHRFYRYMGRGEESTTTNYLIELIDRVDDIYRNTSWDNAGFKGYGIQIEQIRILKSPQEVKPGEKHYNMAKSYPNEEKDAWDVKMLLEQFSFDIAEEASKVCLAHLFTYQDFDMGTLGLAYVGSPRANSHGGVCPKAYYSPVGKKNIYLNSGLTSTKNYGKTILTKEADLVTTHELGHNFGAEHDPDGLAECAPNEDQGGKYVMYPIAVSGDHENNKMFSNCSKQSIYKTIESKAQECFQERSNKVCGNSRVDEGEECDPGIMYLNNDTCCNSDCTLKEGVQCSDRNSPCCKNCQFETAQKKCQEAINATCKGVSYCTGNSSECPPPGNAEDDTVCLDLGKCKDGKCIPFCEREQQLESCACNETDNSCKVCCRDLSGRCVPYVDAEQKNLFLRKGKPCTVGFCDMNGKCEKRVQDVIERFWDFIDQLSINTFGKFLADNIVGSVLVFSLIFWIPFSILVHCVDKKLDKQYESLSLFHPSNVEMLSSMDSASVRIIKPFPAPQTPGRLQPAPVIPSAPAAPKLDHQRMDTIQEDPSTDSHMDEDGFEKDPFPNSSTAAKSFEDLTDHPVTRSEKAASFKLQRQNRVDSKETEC
ADAM10 inh: ADAM10 inhibition, QFRET primary screen; O14672; recombinant ADAM10, EDANS/DABCYL FRET peptide cleavage, 3 h; inhibition, % at 7 µM; 370,000 compounds, 0.62% hits;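 active means inhibition above a per-campaign cutoff equal to the mean of compounds falling between control-based bounds plus 3 SD, cut at about 20% in these data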;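 further: 0% = DMSO wells while the 100% control is not disclosed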
PLC-gamma1 inh: PLC-gamma1 (human) inhibition, primary screen | inhibition, % at 12.2 µM | 370,000 compounds, 0.84% hits | AID 720700 | purified PLC-gamma1, fluorogenic substrate, fluorescence | P19174; in the data active means inhibition above about 9.5%
PLC-beta3 inh: PLC-beta3 (human) inhibition, primary screen; 370,000 compounds, 0.18% hits; Purified PLC-beta3, fluorogenic substrate, fluorescence; inhibition, % at 12.2 µM; Q01970; in the data active means inhibition above about 11%;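 further: 0% = median of compound wells on plate and 100% = full blocker control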
ADAM10 ctr: ADAM10 inhibition, counter-screen for ADAM17 exosite hits; 2,900 compounds, 47% hits; AID 743256; recombinant ADAM10, EDANS/DABCYL FRET peptide cleavage, 3 h; inhibition, % at 6.95 µM; shares compounds with ADAM17 inh;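 active means mean inhibition over the triplicate runs exceeds the activity threshold set in the earlier primary screen, cut at about 20% in these data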;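 further: 0% = DMSO wells and 100% = marimastat wells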
ADAM17 confirm: human ADAM17 inhibition, confirmation; AID 743257; shares compounds with ADAM17 inh; recombinant ADAM17, EDANS/DABCYL QFRET peptide cleavage; inhibition, % at 6.95 µM; 2,900 compounds, 65% hits;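 active means mean inhibition across replicates above the hit cutoff set in the primary screen, cut at about 8.5% in these data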;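 further: 0% = DMSO wells and 100% = marimastat wells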
An asterisk follows results filed as active; i = inactive; . = no result shown; ! = not active in a repeat. Most compounds without a hit are left out; they make up all but 2.9% or so of the library.

SMILES	proKLK7 act	ADAM17 inh	ADAM10 inh	PLC-gamma1 inh	PLC-beta3 inh	ADAM10 ctr	ADAM17 confirm
CCOc1ccc(CN(C)Cc2cc(=O)oc3c(C)c(C)ccc23)cc1OC	0.3	9.4*	7.3	-4.0	-14.5	-3.7	-1.4
CC(CN1CCCCC1)OC(=O)COc1ccc(Br)cc1 (stereo not drawn)	-0.2	-0.7	-5.4	4.9	0.5	.	.
CC(=Nc1ccccc1)C1=C(O)C(Cc2ccccc2)NC1=O (stereo not drawn)	0.3	-2.4	-4.4	-2.0	3.1	.	.
Cc1ccccc1CN1CCCCC(NC(=O)c2ccc3ccccc3c2)C1=O (stereo not drawn)	0.1	21.5*	4.5	1.5	-1.0	7.4	8.0
CSCCC(NS(=O)(=O)c1cccc(C(F)(F)F)c1)C(=O)N1CCN(C(=O)c2ccco2)CC1 (stereo not drawn)	-0.2	-1.1	-10.6	-6.1	-8.8	.	.
CCCCNS(=O)(=O)CC1NCc2ccccc21 (stereo not drawn)	-0.4	0.3	-4.2	-4.6	-3.9	.	.
CC(=O)OCC(=O)[C@@]1(O)[C@H](C)C[C@H]2[C@@H]3CCC4=CC(=O)C=C[C@]4(C)[C@@]3(F)[C@@H](O)C[C@@]21C	-0.3	3.5	9.1	9.2	3.8	.	.
COc1cccc(N=C2SC(C(=O)Nc3ccc(F)cc3)CC(=O)N2C)c1 (stereo not drawn)	0.2	10.3*	6.6	1.2	-3.2	25.1*	10.5*
CCN1C(=O)c2cccc3c(NC(=O)c4ccc5c(c4)OCCO5)ccc1c23	0.5	9.5*	8.0	-10.7	-19.3	-9.1	0.4
CN(Cc1ccsc1)C(=O)Cn1cc(Br)ccc1=O	0.3	-1.2	-7.0	0.1	-3.7	.	.
COc1ccc(N2CCC(CNC(=O)Nc3ccccc3)C2)cc1 (stereo not drawn)	-0.8	14.5*	8.9	6.4	-3.3	3.4	7.8
C[C@@H]1CCCCO[C@H](CN(C)S(=O)(=O)c2cccs2)[C@H](C)CN([C@@H](C)CO)C(=O)c2cc(NC(=O)NC3CCCCC3)ccc2O1	0.2	11.3*	15.0	3.7	3.3	28.1*	15.7*
COc1ccccc1NS(=O)(=O)c1cccc(C(=O)OCC(=O)Nc2cc(C)on2)c1	-0.1	-2.9	-1.3	-1.2	-1.5	.	.
Nc1ccccc1Sc1ccc(C(=O)c2ccccc2C(=O)O)cc1[N+](=O)[O-]	-0.5	9.0*	16.1	-74.5	-118.0	6.4	2.5
CC(C)(C(=O)N1CCC1(C)C(=O)Nc1ccccc1Br)c1ccccc1 (stereo not drawn)	0.2	10.7*	10.5	8.6	8.8	-2.5	0.5
O=C(NCCCN1CCOCC1)c1ccc2c(c1)N(Cc1ccc(F)cc1)CCS2	-11.8	i	i	i	i	.	.
O=C(NC(Nc1ncc(S(=O)(=O)c2ccc([N+](=O)[O-])cc2)s1)(C(F)(F)F)C(F)(F)F)c1ccc(Cl)cc1	-0.3	11.7*	7.3	6.7	2.6	41.4*	17.3*
Cc1ccc(CCNC(=O)CCCn2nc(C)c3c(C)n(-c4ccc(C)cc4)nc3c2=O)cc1	-0.1	10.7*	11.1	7.3	-4.2	5.1	5.8
O=C(CN1C(=O)NC2(CCCCC2)C1=O)Nc1ccc2c(c1)OCCCO2	0.0	10.7*	0.8	9.6*	-0.6	4.4	2.1
C[C@@H]1COC(=O)[C@@H](Cc2ccc(F)cc2)C/C=C\C[C@H](CC(=O)N(CCO)Cc2ccccc2)C(=O)N1	1.0	-7.0	-17.5	0.3	0.0	.	.
CN1CCN(c2ccc([N+](=O)[O-])cc2C(=O)c2ccc(Br)cc2)CC1	1.1	3.3	-5.1	2.9	1.5	.	.
CCCOc1ccc(C2/C(=C(\O)c3c(C)[nH]c(C(=O)OC)c3C)C(=O)C(=O)N2CCN(C)C)cc1 (stereo not drawn)	-0.3	9.9*	-8.1	1.5	1.2	1.7	3.2
CCC(Oc1ccc2c(=O)c(-c3ccccc3OC)coc2c1)C(=O)OCc1ccccc1 (stereo not drawn)	0.8	11.0*	17.2	6.6	-0.2	27.2*	12.5*
Cc1c(Cl)cccc1NC(=O)CN1CCC(C(O)(c2ccccc2)c2ccccc2)CC1	0.0	8.8*	12.5	7.3	0.3	30.1*	16.5*
O=C(CCCC(=O)c1ccccc1)NCc1ccccc1	0.1	-0.1	1.1	-0.3	-1.2	.	.
SMILES	proKLK7 act	ADAM17 inh	ADAM10 inh	PLC-gamma1 inh	PLC-beta3 inh	ADAM10 ctr	ADAM17 confirm
CCCn1c(O)c(N=NC(=O)CNC(=O)Cc2ccc(OC)cc2)c2ccccc21	0.0	9.7*	1.2	7.7	-7.3	5.2	6.4
CC(=O)N(c1ccc2oc(=O)sc2c1)S(=O)(=O)c1cccs1	-0.6	1.7	13.9	-1.0	1.5	.	.
CCOc1ccc(-n2c(SCC(=O)Nc3ccccc3-c3ccccc3)nnc2-c2ccccc2)cc1	0.4	9.6*	18.4	3.2	1.4	37.7*	20.3*
CC(C)(NO)/C(=N/O)c1cccs1	0.1	9.2*	8.0	8.5	11.8*	5.3	5.4
O=C1CCCCC1C(Nc1ccc(Cl)cc1)c1ccccc1 (stereo not drawn)	-0.2	10.6*	18.0	8.8	5.0	13.6	13.2*
COc1ccc(-c2cc(C(F)(F)F)nc(SCC(=O)N3CC(C)OC(C)C3)n2)cc1OC (stereo not drawn)	-0.9	-4.4	-15.2	-81.0	-104.1	.	.
O=C(c1cccc(Cl)c1)N1CCC(=O)N(C(COCc2cccc(Cl)c2)Cc2ccccc2)CC1 (stereo not drawn)	-0.2	2.2	6.1	6.8	-2.0	.	.
COC(=O)C1(C(=O)OC)Cc2ccccc2N(S(=O)(=O)c2ccc(C)cc2)C1CC(C)=O (stereo not drawn)	0.5	2.5	0.8	4.4	2.5	.	.
O=C(NCc1cccs1)c1cc(-c2ccccc2)nn1CC1CC(c2cccc([N+](=O)[O-])c2)=NO1 (stereo not drawn)	-0.2	11.4*	15.7	3.0	1.5	27.5*	13.2*
Oc1c(C(c2ccccn2)N2CCCCC2)cc(Cl)c2cccnc12 (stereo not drawn)	-0.8	25.5*	10.1	-18.0	-33.4	9.3	26.8*
CCc1cc2c(nc1CC)CCCN2S(=O)(=O)c1ccc(OC)cc1	0.2	10.9*	4.9	3.4	7.8	2.2	5.8
CC1CCCCC1NC(=O)C(Cc1ccccc1)NS(=O)(=O)c1cccs1 (stereo not drawn)	-0.1	-1.6	-1.2	4.2	0.7	.	.
CC(C)(C)c1ccc(-c2nnc(SCC(=O)Nc3ccc(S(=O)(=O)Nc4nccs4)cc3)n2Cc2ccco2)cc1	0.6	9.6*	9.6	-1.1	-7.8	22.6*	13.3*
COc1cccc(NC(=O)Cc2csc(NC(=O)Nc3ccccc3OC)n2)c1	0.6	10.4*	2.9	1.5	-6.6	34.8*	17.8*
COc1ccc(CC2C(=O)OC(C)(C)OC2=O)cc1	0.0	-3.2	-4.8	-1.4	1.3	.	.
